Sampled rows, rich in hits. Any-hit rate of the full collection: about 1.7%.
PREPL inh – inhibitors of human prolyl oligopeptidase-like enzyme PREPL; Q4J6C6; recombinant PREPL, fluorescence polarization activity-based probe; inhibition, % at 5.96 µM; 320,000 compounds, 0.68% hits; AID 2751; in the data active = inhibition above about 43%;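 also: 0% = enzyme with DMSO and 100% = wells lacking enzyme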
Rin1 Abl inh – human Rin1-Abl interaction inhibition. TR-FRET Rin1/Abl binding, biochemical. inhibition, % at 7.35 µM. 360,000 compounds, 0.4% hits. AID 588664; in the data active = inhibition above about 5%, passing the limit was not always enough
p97 inhibitor – inhibitors of human p97 ATPase | AID 1481 | inhibition, % at 8 µM | P55072 | 220,000 compounds, 0.42% hits | recombinant p97 ATPase, Kinase-Glo ATP luminescence, 3 h; in the data active = inhibition above about 15%;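 also: 0% = DMSO vehicle and 100% = wells lacking enzyme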
LYPLA1 inh – LYPLA1 (human) inhibition in PME1 counter-screen; 320,000 compounds, 0.16% hits; O75608; recombinant LYPLA1, FP-Rh probe fluorescence polarization; inhibition, % at 5.9 µM; AID 2174;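 active = inhibition above the mean of all tested compounds plus 3 SD, set per campaign, cut at about 14% in these data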;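 also: inhibitors block serine hydrolase probe labeling of LYPLA1 so polarization falls; 0% = enzyme with DMSO and 100% = wells lacking LYPLA1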
Hck-Nef inh – human Hck-Nef kinase inhibition | Recombinant Hck-YEEI plus Nef, Z-Lyte FRET kinase assay | P08631 | inhibition, % at 20 µM | 220,000 compounds, 0.68% hits;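 active = Hck-Nef kinase inhibition above about 50%, limit read from the data; inactive = inhibition below that limit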;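 also: 0% = DMSO with Hck plus Nef and 100% = Hck alone without Nef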
Target sequence (P08631 whole entry, looked up): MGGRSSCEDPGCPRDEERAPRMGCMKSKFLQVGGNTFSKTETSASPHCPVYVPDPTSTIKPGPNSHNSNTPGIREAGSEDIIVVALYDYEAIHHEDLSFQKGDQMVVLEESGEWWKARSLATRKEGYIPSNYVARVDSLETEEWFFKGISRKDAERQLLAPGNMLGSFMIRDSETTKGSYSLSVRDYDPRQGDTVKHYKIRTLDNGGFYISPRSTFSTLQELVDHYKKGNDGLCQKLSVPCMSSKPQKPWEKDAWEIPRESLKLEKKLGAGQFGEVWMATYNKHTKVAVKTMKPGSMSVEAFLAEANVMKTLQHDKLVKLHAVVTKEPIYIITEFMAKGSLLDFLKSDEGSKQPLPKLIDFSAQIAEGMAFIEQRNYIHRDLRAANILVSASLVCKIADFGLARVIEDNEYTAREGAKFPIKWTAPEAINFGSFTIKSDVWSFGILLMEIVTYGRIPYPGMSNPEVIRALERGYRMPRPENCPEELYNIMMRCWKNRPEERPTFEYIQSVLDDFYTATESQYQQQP
LYPLA2 inh – LYPLA2 (human) inhibition in PME1 counter-screen; inhibition, % at 5.9 µM; recombinant LYPLA2, FP-Rh probe fluorescence polarization; 320,000 compounds, 0.38% hits; O95372;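 active = inhibition above the screen-wide mean plus 3 SD, limit set per campaign, cut at about 26% in these data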;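 also: 0% = LYPLA2 with DMSO and 100% = wells lacking LYPLA2 enzyme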
An asterisk follows results filed as active; · = no result shown.

SMILES	PREPL inh	Rin1 Abl inh	p97 inhibitor	LYPLA1 inh	Hck-Nef inh	LYPLA2 inh
Cc1ccc(C2NC(=O)c3ccccc3N2)c(C)c1 (stereo not given)	·	4.1	·	·	·	·
CCOc1ccc(-n2c(=S)sc3c(=O)n(-c4ccccc4)c(SCC(=O)O)nc32)cc1	5.1	-1.1	·	-3.9	·	-0.2
Cc1ccc(/C=C\c2nccc3c2[nH]c2ccccc23)cc1	-13.4	0.2	0.5	-13.6	59.2*	-31.6
O=C(Cn1ncc2c1-c1ccccc1OC2)Nc1ccc(S(=O)(=O)N2CCCCC2)cc1	-3.4	12.4*	1.2	-24.5	-0.1	-44.0
COc1cc(NC(=O)CN(C)S(=O)(=O)c2ccc3c(c2)CC(C)N3C(C)=O)cc(OC)c1 (stereo not given)	14.7	0.2	·	2.6	·	-4.5
O=c1oc(-c2ccco2)nc2sc3c(c12)CCCC3	72.4*	-0.2	-4.8	0.1	-17.8	18.4
COc1cccc(CN(CC2CCCO2)S(=O)(=O)c2ccc(S(=O)(=O)N(C)C)cc2)c1 (stereo not given)	6.2	2.1	14.7*	2.4	3.0	-12.5
CC(=O)NC12CC3CC(C1)CC(C(=O)Nc1nc4c(C)cccc4s1)(C3)C2	27.8	2.8	·	-5.3	·	0.9
Cc1c2cnn(CC(=O)Nc3c(F)c(F)cc(F)c3F)c(=O)c2c(C)n1Cc1ccccc1F	3.8	1.2	2.5	-4.3	51.8*	-15.6
O=C(NC1CCCc2ccccc21)c1c(F)cccc1Cl (stereo not given)	0.3	2.5	·	2.1	·	0.1
CN(Cc1ccccc1)C(=O)CSc1nc2ccccc2c(=O)n1Cc1ccco1	-10.7	-1.5	7.2	0.7	0.6	1.5
COc1ccc(N2Cc3ccc(C(=O)N/N=C\c4ccc(O)cc4O)cc3C2)cc1	22.2	·	·	-8.5	·	30.5*
Cc1ccc(Nc2nc(-c3ccccc3)c(CC(=O)O)s2)cc1	57.7*	0.0	-0.5	-0.7	19.7	-3.8
COCCNC(=O)C1(C)CCCN(C(=O)c2ccc(OC)cc2OC)C1 (stereo not given)	·	1.3	·	·	·	·
Cc1noc(C)c1S(=O)(=O)N(C)C[C@H]1Oc2ccc(NC(=O)Cc3ccccc3)cc2C(=O)N([C@H](C)CO)C[C@@H]1C	6.8	-1.0	·	·	·	·
CC12CCC(=O)N1C(C(=O)Oc1cccc(F)c1)CS2 (stereo not given)	·	-2.8	·	·	·	·
O=C(COC(=O)CCc1c[nH]c(=O)[nH]1)Nc1cccc(Cl)c1	3.9	11.1*	8.3	-2.4	0.1	2.2
O=C(N/N=C/c1ccc(O)c(O)c1O)/C(=C/c1ccc([N+](=O)[O-])cc1)NC(=O)c1ccccc1	11.8	15.2*	5.3	-16.3	-2.7	-6.9
Nc1ccc2c(c1)C/C(=C/c1ccco1)C2=O	28.8	2.5	15.3*	-11.1	4.9	-9.7
COc1cccc(CN2CCN(S(=O)(=O)c3ccc(Cl)s3)CC2)c1	9.9	-2.8	·	-2.4	·	-4.7
N#CC1=C(N)Oc2c(ccc3cccnc23)C1c1ccccc1 (stereo not given)	-3.3	1.5	-4.3	-1.2	-21.6	2.4
CC(/C=C1\SC(=S)N(C(C(=O)O)c2ccccc2)C1=O)=C\c1ccccc1 (stereo not given)	9.1	-3.9	0.4	-3.0	74.8*	-6.0
O=C(Nc1cc([N+](=O)[O-])c2[nH]c(=O)c3ccccc3c2c1)C(F)(F)F	·	1.5	·	·	·	·
O=C1/C(=C/c2ccc(F)cc2)SC(=S)N1Nc1ncc(C(F)(F)F)cc1Cl	11.5	3.7	19.0*	-4.2	0.9	-6.1
O=C(CCl)Nc1cn(-c2ccccc2)nc1-c1ccccc1	-1.7	1.4	14.6*	-4.4	22.6	-6.4
SMILES	PREPL inh	Rin1 Abl inh	p97 inhibitor	LYPLA1 inh	Hck-Nef inh	LYPLA2 inh
O=S(=O)(c1ccc(-c2csc(Nc3ccc(F)cc3)n2)cc1)N1CCCC1	15.2	2.9	0.2	-7.9	1.4	-11.9
C#CCOCCOCCOCCNc1nc(N2CCN(C(=O)CCCCCCCCCCNC(=O)[C@@H](CCSC)n3cc(CCO)nn3)CC2)nc(N2CCN(C(=O)CCCCCCCCCCNC(=O)[C@H](CCCN=C(N)N)n3cc(C[C@@H](C)CC)nn3)CC2)n1	37.5	26.6*	·	-42.3	·	-72.0
C[C@H]1CN=C(N(C)C)N1CCCC1CCCCC1	2.2	-1.0	·	1.6	·	-0.8
S=c1[nH]nc(-c2ccccn2)n1/N=C/c1ccc(-c2ccccc2Cl)o1	17.7	-11.5	5.7	3.3	75.7*	9.0
Nc1[nH]c(=O)nc(Nc2ccccc2)c1N=O	-2.9	-13.3	·	-0.8	·	-1.6
CCOC(=O)c1[nH]c2ccc(OC)cc2c1NC(=S)N1CCN(c2ccccc2)CC1	57.5*	1.0	8.5	-0.5	2.3	4.0
O=c1[nH]ncc(N/N=C\c2ccncc2)c1Cl	-12.0	-2.8	-0.7	0.7	42.8	-1.0
COC(=O)c1ccccc1NC(=S)NC(=O)c1ccc(C)cc1	2.9	0.7	5.8	6.9	-1.8	2.2
COc1cc(CNCc2ccccn2)ccc1OCc1ccc(Cl)c(Cl)c1	49.3*	-0.1	-8.5	-1.6	12.6	0.7
CCc1cc2c3c(c(=O)oc2cc1O)CCCC3	-3.5	-4.0	-6.7	-1.4	91.4*	-2.3
COc1cc(/C=N/NC(=O)COc2c(C)cc([N+](=O)[O-])cc2C)ccc1OC(=O)c1ccccc1	70.5*	5.6	6.6	-4.3	5.7	-14.5
Cc1[nH]c2ccccc2c1/C=N/NC(=O)c1cccc(F)c1	12.2	0.0	2.7	0.7	23.2	0.5
O=C1Nc2ccccc2C1=Nc1ccc(S(=O)(=O)Nc2nccs2)cc1	-4.8	0.6	5.9	-2.2	67.0*	-5.8
O=c1[nH]cnc2c1C(c1ccc(Cl)cc1)c1c(nc[nH]c1=O)O2	·	7.7*	·	·	·	·
N=c1n(CCN2CCCCC2)c2ccccc2n1CC(=O)c1ccc(Cl)c(Cl)c1	43.2*	-1.3	5.1	-8.3	8.6	-15.8
CCCCn1c(N)c(N(CC(C)C)C(=O)C2CCN(S(=O)(=O)c3ccc(Cl)cc3)CC2)c(=O)[nH]c1=O	8.5	-0.9	·	-1.6	·	-3.2
CC1=C(C(=O)OCc2ccccc2)C(/C=C/c2ccccc2)NC(=S)N1 (stereo not given)	-32.6	0.4	7.1	-9.0	0.4	49.0*
C#CCOCCOCCOCCNc1nc(N2CCN(C(=O)CCCCCCCCCCNC(=O)[C@H](CO)n3cc(CCCCCN)nn3)CC2)nc(N2CCN(C(=O)CCCCCCCCCCNC(=O)[C@H](CCCN=C(N)N)n3cc(C[C@@H](C)CC)nn3)CC2)n1	64.3*	·	·	-7.0	·	-13.3
